# Columns and labels:
# Assay in all cases: PBM binding z-score (relative to random genomic background probes); higher = stronger binding; sequences stand for … in GC…GCGATTGACAGCGTAGAATGAAGG
# [1] = tested on: FXR:RXRa (NR concentration 270 nM, RXRa partner concentration 90 nM)
# Method in brief: (§1)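 Scanned fluorescence from custom Agilent 4×180K protein-binding microarrays was regression-normalized. Binding z-scores use random background probes as reference. Ligand-free nuclear receptor dimers were incubated on the arrays for 1 h and detected with antibodies against each partner (one per run).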
# [2] = tested on: LXRa:RXRa (NR concentration 270 nM, RXRa partner concentration 90 nM)
# Method in brief: as §1
# [3] = tested on: LXRa homodimer (NR concentration 270 nM)
# Method in brief: as §1
# [4] = tested on: LXRb:RXRa (NR concentration 270 nM, RXRa partner concentration 90 nM)
# Method in brief: as §1
# [5] = tested on: LXRb homodimer (NR concentration 270 nM)
# Method in brief: as §1
# [6] = tested on: PPARa:RXRa (NR concentration 270 nM, RXRa partner concentration 90 nM)
# Method in brief: as §1
# [7] = tested on: PPARg:RXRa (NR concentration 180 nM, RXRa partner concentration 90 nM)
# Method in brief: as §1
# [8] = tested on: PPARg:RXRa 270nM:90nM, anti-RXR (NR concentration 270 nM, RXRa partner concentration 90 nM)
# Method in brief: as §1
# [9] = tested on: PPARg:RXRa 30nM:10nM, anti-RXR (NR concentration 30 nM, RXRa partner concentration 10 nM)
# Method in brief: as §1
# [10] = tested on: PPARg:RXRa 90nM:30nM, anti-RXR (NR concentration 90 nM, RXRa partner concentration 30 nM)
# Method in brief: as §1
Sequence,PBM binding z-score [1],PBM binding z-score [2],PBM binding z-score [3],PBM binding z-score [4],PBM binding z-score [5],PBM binding z-score [6],PBM binding z-score [7],PBM binding z-score [8],PBM binding z-score [9],PBM binding z-score [10]
TCTTGAAGATCAAAGGTTAAGAAAGCCGAAGCCT,1.84,2.29,0.0814,2.16,-0.506,4.1,4.39,5.89,5.18,6.85
CCTAGTTGGTCAGGAGGTCACACTCCGGATATGA,3.59,3.48,2.22,3.31,0.86,3.98,3.28,4.03,1.65,3.38
ATCTCTAGGTAGAGATAGTTCAGTGAATGCAAAT,-0.234,-0.0128,0.0165,-0.111,0.0975,0.178,0.258,0.0156,0.0243,0.104
TAGCCTAGGTCATTAGGCCAGTATAGTACGCATC,3.64,2.91,0.7,1.88,0.111,3.31,3.34,3.34,1.05,2.14
AGTATGAGGTTATACGTAGATCAGGGAAGAAAGT,1.82,2.03,0.26,1.56,0.204,2.46,1.32,1.2,0.646,1.07
GCAGACTGGTGAAACGCAGGTAACTCAGGGTGGC,-0.987,-0.932,-0.841,-1.19,-1.45,-1.12,-0.00355,-0.98,-0.852,-1.12
GCGACTGGGGCATCAGCAGATTACCATAACTTAA,-0.359,-0.612,-0.401,0.0496,-0.549,0.511,1.02,0.488,-0.24,0.0962
CCTACTAGGCCAAAAAGGTCATTGATGCCGATAA,3.79,4.67,3.6,4.54,0.985,4.84,3.56,4.24,1.54,3.67
ATCTCTAGGTAAGACTCAGTTCTGTGAAGAACGC,0.335,0.184,0.199,0.00724,0.696,0.118,-0.0876,-0.0102,-0.0402,-0.012
CGAACGAGGGCATGAGTTGATAGTAAATGCCGAT,0.719,0.489,-0.433,0.273,-0.709,1.27,1.45,1.26,0.122,0.578
CAGACTAGGTCACCGGAAGGTCAAAGTCCGCATG,5.95,5.63,4.26,5.14,0.786,5.42,7.82,7.03,3.63,6.35
ACTATTAGTTGACTTCGGGCAACCGATACGACGC,0.0947,0.0355,0.567,0.0208,0.752,-0.237,0.757,0.358,0.0391,0.162
GCTTACGGGTCAAAGGTTATAGCGTGAATAGAAT,7.45,5.66,0.631,5.61,0.387,6.97,11,9.25,9.52,9.99
CCTGCTAGGTCATGGTTAGCTAATCTACAGTATG,3.74,2.32,-0.0293,1.71,-0.265,3.76,2.65,3.06,0.508,2.06
ACTAGTTGGTCAACTGAGGTCACACACAATTCGG,4.03,4.75,3.24,3.99,0.711,4.31,3.06,3.01,0.826,2.8
GCTAGTTGGTCAGTAAAAGGTCACACAACGGTCG,3.52,4.37,4.08,4.15,0.685,4.73,3.31,4.38,2.61,4.66
TTACCAAGGTGCAAGGTCGTTGATGCACGCCTTG,0.786,1.16,0.129,0.668,-0.474,2.06,2.28,3.87,1.91,3.42
TCTATTAGTTGAAGGGCAAACGACGAGTCCGTTT,0.768,1.24,0.6,1.3,0.637,1.43,0.285,2.43,3.63,2.94
CCTCAGAGGACAGAAGGTCAGAGCTGTCCGCTTT,1.31,1.63,-0.13,1.24,-0.707,2.19,0.358,0.634,-0.132,0.513
TAGCCTAGGTCATTGGGCCAGTATGGTACGCATC,4.05,3.25,0.37,2.07,0.231,3.63,3.54,3.7,0.478,2.47
CCTACCGGGCCACGAAAGGTCATTGATTCAGTGA,3.59,5.17,5.04,4.36,0.399,4.26,1.96,2.98,0.636,1.92
TCATATAGGTAAACAGATGAAAGTCCGTAAGTTA,1.23,0.739,0.342,0.86,-0.0548,1.14,1.36,2.08,3.81,3.18
TAGCCTAGGCCATTCAGGGGCCAGTATAGAAAGC,-0.487,-0.796,-0.549,-0.624,-0.52,-0.185,0.0353,-0.377,-0.468,-0.511
TCATATAGGTAAACAGCTGAAAGTCCGTAAGTTA,1.09,0.759,0.185,0.758,-0.215,1.37,0.75,2.36,3.9,3.19
